We go through nine compounds from PubChem BioAssay AID652235 (Sanford-Burnham Center for Chemical Genomics, 2013).

The list shows a part of the results. The source made the active and inactive calls.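 How the source made its calls: active means inhibition of at least 50% in the primary cell screen; inactive means the rest.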

This experiment concerns the target Matrix metalloproteinase-14 (Homo sapiens) (UniProt P50281). Briefly: retesting blockers of MT1-MMP activation – single concentration, fluorescence, HT1080 RFP-PRO-GFP cells, confirmation (AID 652235). Conditions: GFP and RFP fluorescence ratio, overnight, at 20 µM, hits give high values.
Broadly, the inhibition is the drop in the measured response relative to a control, in per cent. `O=c1ccc2c(-c3ccccc3S(=O)(=O)O)c3ccc(O)c(O)c3oc-2c1O`: the inhibition was 48.5% (inactive).
For the compound `CN=C1C=C/C(=N/N=c2\ccn(O)cc2C)C=C1C`, the inhibition was 43.7% (inactive).
For `Nc1ccc(Nc2ccccc2)cc1`, the inhibition was 12.6% (inactive).
For `Cc1cc2ccccc2n1CCNC(=O)COc1ccc2ccccc2c1`, the inhibition was 6.16% (inactive).
On to `COc1ccc(C)cc1Nc1nc(-c2c(C)[nH]c3ccccc23)cs1`, for which the inhibition is 4.82% (inactive).
As to `O=C1CCCC(O)=C1N=Nc1ccc(S(=O)(=O)N2CCOCC2)cc1`, the inhibition is 4.19% (inactive).
Take `O=P(O)(CP(=O)(c1ccccc1)c1ccccc1)c1ccccc1`: the inhibition was -1.14% (inactive).
For the compound `O=C(NNc1c2ccccc2nc2ccccc12)c1cc2ccccc2cc1O`, the inhibition was 52.9% (active).
As for `O=C(c1cccc(Cl)c1)N1CCN(Cc2ccccc2)CC1`, the figure is -1.11% (inactive).
